Source: PubChem BioAssay
DRD3 agonist: D3 dopamine receptor (human) agonism. D3R DiscoveRx beta-arrestin cells, luminescence, 90 min. hit rate 0.58% among 410,000. AID 652048. max activation, %; in the data active = max activation above about 30%; also: 0% is about no effect
Target sequence (P35462 whole entry, looked up): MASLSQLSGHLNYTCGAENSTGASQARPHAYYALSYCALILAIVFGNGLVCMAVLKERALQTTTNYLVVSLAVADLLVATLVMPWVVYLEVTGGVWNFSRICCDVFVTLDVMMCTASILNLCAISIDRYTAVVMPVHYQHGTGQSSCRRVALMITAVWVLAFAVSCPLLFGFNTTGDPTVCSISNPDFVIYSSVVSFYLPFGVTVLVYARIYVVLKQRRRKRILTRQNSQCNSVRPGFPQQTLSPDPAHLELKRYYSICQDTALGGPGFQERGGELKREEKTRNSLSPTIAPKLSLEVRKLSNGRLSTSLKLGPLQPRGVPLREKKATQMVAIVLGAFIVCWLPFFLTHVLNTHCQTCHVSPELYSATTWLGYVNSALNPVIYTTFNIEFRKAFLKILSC
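Agonist mode: compounds and dopamine controls were applied to plated cells for 90 min at 37 degrees C after an overnight attachment at 1500 cells/well. Luminescent read-out followed 30 - 60 minutes at room temperature with DiscoveRx detection reagent.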
IL1B secr inh: inflammasome signaling inhibition, IL-1 beta readout; THP-1 LPS/ATP IL-1B secretion, AlphaLISA, 16 h; stronger effect = lower value; activity change, % at 57.5 µM; hit rate 4.7% among 360,000; AID 743279; in the data active = activity change below about -50%; inconclusive = mostly about -30% to -49%; also: % is scaled to controls: 0 for no effect and ±100 for the full control effect
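THP-1 cells pretreated 1 hr with compounds (up to 57.5 uM final), then stimulated with LPS (250 ng/mL final) plus ATP (1.25 mM final); secreted IL-1B measured by AlphaLISA after 16 hr, decreased signal indicating inhibition.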
D3 antag: D3 dopamine receptor (human) antagonism; P35462; D3R cells, DiscoveRx beta-arrestin luminescence, antagonist mode; stronger effect = lower value; max response, negative = inhibition, %; hit rate 2.5% among 360,000; AID 652054; in the data active = max response below about -50%; inconclusive = no clear call, values can overlap the other calls; also: % is scaled to controls: 0 for no effect and ±100 for the full control effect
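Cells plated overnight at 1500 cells/well, then exposed to library compounds with dopamine controls for 90 minutes at 37 degrees C. DiscoveRx reagent added for 30–60 minutes at room temperature; luminescence read, quantitative HTS format.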
TDP1 cell noCPT: qHTS for Inhibitors of human tyrosyl-DNA phosphodiesterase 1 (TDP1): qHTS in cells in absence of CPT; Potency, µM (top dose mostly 46.2 µM), inactives show top-dose activity change, negative = growth inhibition, hits mostly inhibitors; DT40 Tdp1-/- hTDP1 cells, no CPT, ATP luminescence, 48 h; hit rate 15% among 420,000; also: potency is read from the fitted curve at half-maximal effect; % is scaled to controls: 0 for no effect and ±100 for the full control effect; nearly all actives have a fitted effect of over 55% in size
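Camptothecin absent (DMSO only). Human TDP1-complemented DT40 knockout cells, 400 cells/well, 37 °C for minimum 48 hr; ATP measured via CellTiter-Glo, 30 min dark incubation, luminescence.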
ClpP mod: qHTS Assay for Activators of ClpP. hit rate 1.9% among 340,000. AID 651965, 2013. purified B. subtilis ClpP, FRET peptide cleavage, 20 min. Potency, µM (top dose mostly 57.5 µM), for the others: at the highest dose activity change, negative = active. ATP-dependent Clp protease proteolytic subunit (Bacillus subtilis (strain 168)), P80244; active = well fitted falling curve with a large enough effect; inconclusive = small, poorly fitted or top-dose-only effect; inactive = no such curve, though single readings can be large or run the other way; also: potency is read from the fitted curve at half-maximal effect; the source files actives as falling curves though it sought activators and does not explain the sign; nearly all actives have a fitted effect of over 65% in size
Target sequence (P80244 whole entry, looked up): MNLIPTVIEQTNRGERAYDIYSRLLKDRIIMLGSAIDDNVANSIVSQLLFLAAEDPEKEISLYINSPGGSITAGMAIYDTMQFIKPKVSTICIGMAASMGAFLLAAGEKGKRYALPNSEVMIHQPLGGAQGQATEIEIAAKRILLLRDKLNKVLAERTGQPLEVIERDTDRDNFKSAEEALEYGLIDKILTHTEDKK
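Purified B. subtilis ClpP, 10 microg/mL final in Tris/HCl pH8 with KCl, BSA, glycerol and Tween-20, cleaved an Abz/nitrotyrosine-quenched decapeptide. Fluorescence (ex 320, em 430) was read at 0 and 20 min at room temperature. Delta was normalized to 5.8 microM ADEP and DMSO/no-enzyme controls.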
DT40 TDP1 CPT: DT40-hTDP1 cell growth loss with CPT | Potency, µM (highest dose often 46.2 µM), without a hit: top-dose activity change, negative = growth inhibition, hits mostly inhibitors | hit rate 12% among 420,000 | chicken DT40 Tdp1-/-;hTDP1 cells + 20 nM CPT, ATP luminescence, 48 h; also: potency is read from the fitted curve at half-maximal effect; % is scaled to controls: 0 for no effect and ±100 for the full control effect; nearly all actives have a fitted effect of over 55% in size
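Chicken DT40 Tdp1-/- cells complemented with human TDP1, 400 cells/well, exposed to compounds plus 20 nM camptothecin for at least 48 h at 37 C; viability read as ATP content by CellTiter-Glo luminescence.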
Active calls of the source: *; u = inconclusive; x = no result given; [ ] = dose if it differs, or a comment. In the library only some 21% were active in any assay of this set; here they are far more common. Unless noted, calls follow the shape of the dose curve; as a rule, active = well fitted inhibition curve with a large enough effect; inconclusive = small, poorly fitted or top-dose-only effect; inactive = flat fitted curve, though single readings scatter.

SMILES	DRD3 agonist	IL1B secr inh	D3 antag	TDP1 cell noCPT	ClpP mod	DT40 TDP1 CPT
CCc1c(C)nc2ncnn2c1N1CCC(C(=O)NCc2cccc(OC)c2)CC1	10	-17	28	u	-3%	u
O=C(CCCn1c(=O)[nH]c2ccc(Br)cc2c1=O)N1CCN(c2cccc(Cl)c2)CC1	11	x	x	8.2µM*	-4%	15µM*
O=C(NC1CC(=O)N(c2ccccc2)C1)c1ccc(S(=O)(=O)N2CCOCC2)cc1 (stereo not drawn)	2	x	x	-27%	-2%	-7%
COc1ccc(CCn2c(N)c(C(=O)NCc3ccco3)c3nc4ccccc4nc32)cc1	-17	-86*	u	13µM*	32µM*	12µM*
CCOc1ccccc1NC(=O)C(=O)N/N=C/c1cc(Br)ccc1O	3	115	2	10µM*	x	u
NC(=O)n1c(O)c(C(=O)c2cccs2)c2cc(Cl)ccc21	-7	x	x	u	x	-9%
COCc1cc(C)nc(SCC(=O)Nc2nc(C)cs2)c1C#N	2	-8	-7	16µM*	x	u
CN1CCc2c(sc(NC(=O)Cc3ccccc3)c2C(N)=O)C1	-8	-1	-27	-2%	-6%	15%
O=C1C=C(c2ccc3c(c2)oc2ccccc23)C[C@@H](c2ccc(Cl)cc2)C1	0	34	0	u	-1%	u
Cc1ccc2ncc(C(=O)c3ccc(C)c(C)c3)c(S(=O)(=O)c3ccc(F)cc3)c2c1	8	x	x	9.2µM*	-2%	8.2µM*
Cc1ccc(C2=Nc3ccccc3NC(c3ccncc3)=N2)cc1	-10	x	x	13µM*	-3%	u
COC(=O)c1cnc(Oc2ccc(NC(=O)NC(=O)c3c(F)cccc3F)cc2)cc1C(F)(F)F	13	35	18	u	x	-6%
CCCCC(=O)Nc1ccc2oc(-c3cccnc3)nc2c1	1	-12	25	u	18µM*	-3%
O=S(=O)(c1cccc(Cl)c1Cl)N1CCN(C(=S)NCCCN2CCOCC2)CC1	-11	-74*	-2	21µM*	x	u
CC1CCc2onc(C(=O)N3CCN(c4ccc(Cl)cc4)CC3)c2C1 (stereo not drawn)	-9	x	x	-64%	2%	u
CCOc1ccc(C(=O)Nc2ccc3oc(-c4cccnc4)nc3c2)cc1	5	x	x	-16%	-12%	1%
CCCC(=O)Oc1c(Sc2ccc(C)cc2)c(C)nn1-c1ccccc1	-12	x	x	-17%	-3%	-17%
COc1ccc(C(=O)NC(=S)Nc2ccccc2N2CCCCC2)cc1[N+](=O)[O-]	-2	18	-4	6.5µM*	0%	12µM*
Nc1nc(NS(=O)(=O)c2ccc(Cl)cc2)nn1-c1ccccc1	-3	9	-2	0%	x	u
COC(=O)N1CCC[C@@]2(CCN(C(=O)Nc3cccc(F)c3)C2)C1	x	x	x	-3%	x	-5%
CCOc1ccccc1NC(=O)c1c(NC(=O)c2ccccc2)sc2c1CCCC2	-27	x	x	u	-1%	4.1µM*
CN(C)c1ccc(/C=C/c2c(Br)cnc3ccccc23)cc1	x	x	x	u	1%	u
CCC(c1nnnn1C1CCCC1)N1CCN(c2ccccc2F)CC1 (stereo not drawn)	2	-3	0	u	2%	-17%
COc1ccc2nc3n(c(=O)c2c1)-c1ncccc1C(=O)NC3CC(C)C (stereo not drawn)	6	0	0	5%	-4%	14%
C#CCN1C(=O)C(O)(c2c(C)[nH]c3ccccc23)c2ccccc21 (stereo not drawn)	-18	42	5	3.3µM*	x	4.6µM*
SMILES	DRD3 agonist	IL1B secr inh	D3 antag	TDP1 cell noCPT	ClpP mod	DT40 TDP1 CPT
COc1cc(-c2[nH]ncc2CN2CCc3sccc3C2)cc(OC)c1OC	0	42	20	10µM*	-7%	15µM*
C/C(=N\NC(=O)c1cc2ccccc2cc1O)c1cccs1	6	-50*	-8	13µM*	-1%	-21%
CC(=O)c1ccc(OC2(C)CCN(Cc3cccn3-c3nccs3)C2)cc1 (stereo not drawn)	3	-6	9	u	2%	u
COc1cc2c(cc1OC)C(c1ccccc1Cl)N(C)CC2 (stereo not drawn)	0	0	5	-22%	0%	u
CSc1ccc(CNCc2c(C(=O)O)c(C)n(Cc3ccc(F)cc3Cl)c2C)cc1	-18	x	x	-21%	-2%	u
CCNC(=O)C1(C)CCCN(Cc2ccc(-n3ccnc3)cc2)C1 (stereo not drawn)	0	-10	10	-13%	0%	-5%
COc1ccccc1NC(=O)N1CCN(c2ccnc3cc(Cl)ccc23)CC1	12	-75*	12	16µM*	-1%	u
O=C1[C@H](Cc2ccccc2)NCC=CC[C@H](c2ccc(Cl)cc2)N1Cc1ccc(Cl)cc1	4	-66*	0	16µM*	-1%	23µM*
CCc1nc2ccc(C(=O)NCCc3ccc(SC)cc3)cc2nc1CC	5	x	x	u	-3%	u
O=C(Nc1ccncc1)c1cc(-c2cccc(Br)c2)nc2ccccc12	31*	-78*	48	u	-14%	u
COc1ccc(C2=Nc3cccc4cccc(c34)N2)cc1	14	17	9	16µM*	0%	u
C#Cc1cccc(Nc2ncnc3cc(OC)c(OC)cc23)c1	x	x	x	23µM*	x	u
Cc1ccc(Oc2nnc(-c3ccccc3)c3ccccc23)cc1	-32	-20	24	u	-1%	21µM*
Cc1cc2oc(=O)cc(CN3CCN(Cc4ccccc4)CC3)c2cc1O	-5	6	-11	7.3µM*	-4%	8.2µM*
O=C(Nc1ccc(N2CCOCC2)cc1)C1CCN(S(=O)(=O)c2ccccc2F)CC1	4	0	-20	-15%	2%	-11%
CC1(C)NC(=O)N(CC(O)CN(c2cccc([N+](=O)[O-])c2)S(=O)(=O)c2ccccc2)C1=O (stereo not drawn)	7	12	15	-2%	x	-1%
CCOC(=O)C(C(=O)OCC)c1c([N+](=O)[O-])c(=O)n2c3c(cccc13)CCC2	3	9	3	21µM*	x	u
CC(C)n1nnnc1C1c2ccccc2C(=O)N1CCCn1ccnc1 (stereo not drawn)	5	5	12	1%	0%	5%
COC(=O)c1ccc(OC(=O)CCS(=O)(=O)c2ccc(C)cc2)cc1	-5	7	13	11%	0%	2%
CCCCCCCCCCCCCCCCCCOP(=O)([O-])OC1CC[N+](C)(C)CC1	5	x	x	6%[21.1 µM]	x	4%[21.1 µM]
